A selection: hits, their analogues and other compounds. The true share with any hit is near 0.89%.
BJeLR viability = BJeLR cell viability loss, primary screen, luminescence, CellTiterGlo ATP; AID 2275, 2010; BJeLR fibroblasts viability, 48 h; HRASV12, hTERT and SV40 LT/ST transformed; viability loss activity score, % (no concentration beside the values); hit rate 0.64% among 30,000; in the data active = viability loss activity score above about 50%;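 also: higher score means fewer live cells and less ATP luminescence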
A1 inh = inducers of caspase activity in MEF A1-2A-BIM cells, primary screen, A1 inhibitor project, cell-based, CaspaseGlo luminescence | caspase-Glo luminescence, 3 h; percent of clofoctol signal, DMSO as zero | caspase activation, % (concentration not given with the values) | hit rate 0.51% among 21,000 | AID 2241, 2010;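 active = most replicate scores above 10, or exactly half above 10 with mean activity above 10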;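 also: effector caspase 3 and 7 activity cleaving a DEVD luciferin substrate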
Active calls of the source: *; ? = inconclusive; . = no result shown.

SMILES | BJeLR viability | A1 inh
FC(F)(F)c1[nH]nc(-c2ccccc2)c1C12CC3CC(CC(C3)C1)C2 | 5.5 | 11.0*
CCCCS(=O)CSc1nc(-c2cccs2)cc(-c2ccccc2)c1C#N (stereo not given) | -6.3 | -0.2
CN(Cc1ccccc1)S(=O)(=O)c1ccc(C(=O)Nc2ccc(-c3nc4ccccc4[nH]3)cc2)cc1 | ? | 21.8*
O=C(CSc1nc2ccccc2c(=O)n1CCc1ccccc1)NCCc1ccccc1 | 1.2 | -0.8
O=C(CSc1nc(-c2ccco2)cc(C(F)(F)F)n1)N(Cc1ccccc1)Cc1ccccc1 | 2.5 | -0.6

Assay outcomes: PubChem, Broad Institute
